Experimental data: PubChem BioAssay (NCI)
Compounds without any hit were thinned out: in the full panel of roughly 79,000, 15% have a hit. Calls of active or inactive are those of the source. No stated cut-off is given here; in the data, active means growth inhibition above about 70%; inactive means the rest.

What was measured:
[1] = NCI Yeast Anticancer Drug Screen. Data for the rad50 strain (AID 155);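 further: 0% = growth of vehicle-only cultures of the same strain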; conditions: S. cerevisiae rad50 strain growth inhibition, hits give high values
In short: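 Vehicle-treated cultures provide the reference for the growth inhibition reported for compound-exposed, repair-deficient yeast.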

[2] = NCI Yeast Anticancer Drug Screen. Data for the mec2-1 strain (AID 157); conditions: S. cerevisiae mec2-1 strain, hits give high values
In short: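 Cells of the genetically defined mec2-1 yeast strain are incubated with test compound. Inhibition of growth is calculated against vehicle-treated controls.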

[3] = NCI Yeast Anticancer Drug Screen. Data for the sgs1 mgt1 strain (AID 161);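 further: 0% = growth of cultures given vehicle only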; conditions: S. cerevisiae sgs1 mgt1 strain, hits give high values
In short: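 Inhibition of yeast growth, normalised to vehicle-treated controls, is reported for a strain bearing genetic alterations in DNA damage repair.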

[4] = NCI Yeast Anticancer Drug Screen. Data for the cln2 rad14 strain (AID 165);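 further: 0% = growth equal to vehicle treated cultures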; conditions: S. cerevisiae cln2 rad14 strain, hits give high values
In short: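 The screen exposed genetically defined yeast (cln2 rad14) to test compounds and scored growth inhibition relative to vehicle-treated controls.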

[5] = NCI Yeast Anticancer Drug Screen. Data for the bub3 strain (AID 167); conditions: S. cerevisiae bub3 mutant strain, hits give high values
In short: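 Mutant yeast screening strain plus compound; vehicle-treated cultures serve as the 0% inhibition reference.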

[6] = NCI Yeast Anticancer Drug Screen. Data for the mlh1 rad18 strain (AID 175); conditions: S. cerevisiae mlh1 rad18 strain growth inhibition, hits give high values
In short: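 Compound-treated yeast growth, normalised to vehicle controls. Strain bears defined DNA repair mutations.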

[7] = at 5.0 µM (retest, dose inferred, filed as 0.5)
[8] = at 50.0 µM (retest, dose inferred, filed as 5.0)

Measured: growth inhibition

C[CH2][Ge]([CH2]C)([CH2]C)[O]C(=O)C([O][Ge]([CH2]C)([CH2]C)[CH2]C)c1ccccc1 (stereo not given)
active: [1]; at 50.0 µM 91.2% | [2]; at 50.0 µM 93% | [3]; at 50.0 µM 91.3% | [4]; at 50.0 µM 89.5% | [5]; at 50.0 µM 90.6% | [6]; at 50.0 µM 89.5%
inactive: [1]; [7] 15% | [1]; [8] 15% | [2]; [7] 6% | [2]; [8] 6% | [3]; [7] 13% | [3]; [8] 13% | [4]; [7] 15% | [4]; [8] 15% | [5]; [7] 5% | [5]; [8] 5% | [6]; [7] 23% | [6]; [8] 23%

CC(=O)OC1(c2ccccc2)N=C(c2ccccc2)N=C1c1ccccc1 (stereo not given)
active: [6]; at 50.0 µM 70.1%
inactive: [1]; [7] 13% | [1]; [8] 28% | [1]; at 50.0 µM 28.9% | [2]; [7] 4% | [2]; [8] 13% | [2]; at 50.0 µM 19.1% | [3]; [7] 6% | [3]; [8] 37% | [3]; at 50.0 µM 65.8% | [4]; [7] 13% | [4]; [8] 28% | [4]; at 50.0 µM 38.3% | [5]; [7] 13% | [5]; [8] 24% | [5]; at 50.0 µM 41.9% | [6]; [7] 3% | [6]; [8] 39%

O=c1oc2cc(N=Cc3ccc4c(c3)OCO4)ccc2c2ccccc12
active: [1]; at 50.0 µM 80.7%
inactive: [1]; [7] -3% | [1]; [8] 39% | [2]; [7] 1% | [2]; [8] 24% | [2]; at 50.0 µM 8.65% | [3]; [7] -7% | [3]; [8] 4% | [3]; at 50.0 µM 0.25% | [4]; [7] -17% | [4]; [8] 8% | [4]; at 50.0 µM 1.2% | [5]; [7] -4% | [5]; [8] 5% | [5]; at 50.0 µM 25.6% | [6]; [7] 2% | [6]; [8] 42% | [6]; at 50.0 µM 24.9%

CNC(=N)c1ccc(NC(=N)c2ccc(NC(=O)c3ccc(C(=O)Nc4ccc(C(=N)Nc5ccc(C(=N)NC)cc5)cc4)cc3)cc2)cc1
inactive: [1]; [8] 54% | [2]; [8] 57% | [2]; at 50.0 µM 51% | [3]; [7] 52% | [3]; [8] 61% | [3]; at 50.0 µM 53.8% | [4]; [7] 47% | [4]; [8] 42% | [4]; at 50.0 µM 11.7% | [5]; at 50.0 µM 46.6% | [6]; [8] 69%
active: [1]; [7] 74% | [1]; at 50.0 µM 70.2% | [2]; [7] 81% | [5]; [7] 79% | [5]; [8] 74% | [6]; [7] 87% | [6]; at 50.0 µM 87.5%

Cc1ccc(/C=C/C(=O)c2cc(CN(C)C)c(O)c(CN(C)C)c2)cc1
inactive: [1]; [7] 1% | [1]; [8] 5% | [1]; at 50.0 µM 41.9% | [2]; [7] 0% | [2]; [8] 25% | [2]; at 50.0 µM -1.25% | [3]; [7] -1% | [3]; [8] 11% | [3]; at 50.0 µM -9.5% | [4]; [7] 4% | [4]; [8] -4% | [4]; at 50.0 µM 55.6% | [5]; [7] 3% | [5]; [8] 8% | [5]; at 50.0 µM -3.35% | [6]; [7] -2% | [6]; [8] 23% | [6]; at 50.0 µM 1.4%

O=C(O)CC(CCCc1ccccc1)C(=O)O (stereo not given)
inactive: [1]; [7] -1% | [1]; [8] -3% | [1]; at 50.0 µM -7.45% | [2]; [7] -41% | [2]; [8] -3% | [2]; at 50.0 µM 15.4% | [3]; [7] -1% | [3]; [8] -4% | [3]; at 50.0 µM -10.8% | [4]; [7] -2% | [4]; [8] -1% | [4]; at 50.0 µM 40.9% | [5]; [7] -5% | [5]; [8] -7% | [5]; at 50.0 µM -1.1% | [6]; [7] 0% | [6]; [8] -4% | [6]; at 50.0 µM 2.55%

CC(=O)Nc1ccc2c(c1)[nH]c(=O)c1cc(Cl)ccc12
active: [1]; [8] 96% | [1]; at 50.0 µM 82.8% | [3]; [8] 72% | [4]; [8] 76% | [6]; [8] 91%
inactive: [1]; [7] 60% | [2]; [7] 18% | [2]; [8] 63% | [2]; at 50.0 µM -1.45% | [3]; [7] 12% | [3]; at 50.0 µM 7.25% | [4]; [7] -20% | [4]; at 50.0 µM 0.95% | [5]; [7] 4% | [5]; [8] 7% | [5]; at 50.0 µM -7.95% | [6]; [7] 29% | [6]; at 50.0 µM 35.5%

CC(=O)Nc1ccc(-c2cnc3ccccc3c2)cc1
inactive: [1]; [7] 5% | [1]; [8] 29% | [1]; at 50.0 µM 14.2% | [2]; [7] -13% | [2]; [8] 15% | [2]; at 50.0 µM 6.2% | [3]; [7] 8% | [3]; [8] 18% | [3]; at 50.0 µM 4.25% | [4]; [7] -5% | [4]; [8] -6% | [4]; at 50.0 µM 36.5% | [5]; [7] -5% | [5]; [8] -1% | [5]; at 50.0 µM 11.2% | [6]; [7] 17% | [6]; [8] 29% | [6]; at 50.0 µM 9.15%

COCCCNC(=O)SC
inactive: [1]; [7] 0% | [1]; [8] -2% | [1]; at 50.0 µM -9.65% | [2]; [7] 2% | [2]; [8] -1% | [2]; at 50.0 µM -22.4% | [3]; [7] 3% | [3]; [8] 2% | [3]; at 50.0 µM -15.6% | [4]; [7] -2% | [4]; [8] 0% | [4]; at 50.0 µM 56.6% | [5]; [7] 0% | [5]; [8] 2% | [5]; at 50.0 µM -6.85% | [6]; [7] 0% | [6]; [8] -2% | [6]; at 50.0 µM 19.1%

O=C(NCCCCCNC(=O)C12CC3CC(CC(C3)C1)C2)C12CC3CC(CC(C3)C1)C2
inactive: [1]; [7] 8% | [1]; [8] 7% | [1]; at 50.0 µM 5.9% | [2]; [7] 5% | [2]; [8] -8% | [2]; at 50.0 µM 27.8% | [3]; [7] 7% | [3]; [8] 7% | [3]; at 50.0 µM -5.15% | [4]; [7] -1% | [4]; [8] -2% | [4]; at 50.0 µM 40.2% | [5]; [7] 4% | [5]; [8] 0% | [5]; at 50.0 µM 1.75% | [6]; [7] 3% | [6]; [8] 12% | [6]; at 50.0 µM 4.15%
